Hit rate of the full screen: of about 52,000 compounds, about 4,300 (8.3%) were called active. Rule as the data show it: active = survival mostly below about 52% (no sharp cut-off); inactive = mostly above about 56%. The list comes from a sample in which actives are over-represented; it also holds similar structures and randomly drawn compounds.
These compounds were tested on DeltatarO mutant (assay: growth inhibition of S. aureus wild type versus tarO mutant, primary screen, teichoic acid synthesis inhibitors, RN4220, OD600 (AID 463173)). Conditions: OD600, 18 h, active compounds read low, screened at 18.75 µg/mL (by protocol).

Compound | survival
CCCSCCCNC(=O)c1ccc2c(c1)sc1nc(-c3ccc(OCC)cc3)cn12 | 55% (inactive)
O=c1c2sccc2n(Cc2cc(=O)n3ccccc3n2)c(=O)n1-c1cccc(C(F)(F)F)c1 | 52% (inactive)
CCOc1ccc(OCC)c(NC(=O)CN(c2ccc(C)cc2)S(=O)(=O)c2c(C)n[nH]c2C)c1 | 32% (active)
CCC(C(=O)NC1CCCC1)N(C(=O)Cn1nnc(-c2ccc(C)cc2)n1)c1ccc2c(c1)OCCO2 (stereo not given) | 90% (inactive)
CCCCCCNC(=O)CCc1c(C)nc2nc(-c3cc(OC)cc(OC)c3)nn2c1C | 57% (inactive)
CN(Cc1ccccc1)C(=O)c1cc(-c2cccc(Cl)c2)on1 | -15% (active)
CCCc1cnc2c(c1SCC(=O)N1CCC(C)CC1)c(=O)n(C)c(=O)n2C | 96% (inactive)
O=C(NCCN1CCN(c2ccccc2)CC1)Nc1ccccc1Br | 87% (inactive)
COc1ccc(C2(C(=O)N3CCCC3)CCCC2)cc1OC | 89% (inactive)
Cc1ccc(N2C(=O)c3n[nH]c(C)c3C2c2ccc(Cl)cc2)cc1 (stereo not given) | 6% (active)
CCc1ccc(CNC(=O)C2COc3ccccc3C2)cc1 (stereo not given) | 81% (inactive)
COCCCN1C(=O)c2[nH]nc(-c3cc(C)ccc3O)c2C1c1ccc(F)cc1 (stereo not given) | 66% (inactive)
CCOC(=O)c1cc(OC(=O)c2ccc(OC)c(OC)c2)n(-c2ccccc2)n1 | 67% (inactive)
COc1ccc(OC)c(NC(=O)Cn2c(=O)n(Cc3nc(C)no3)c(=O)c3ccccc32)c1 | 90% (inactive)
CCOc1ccccc1NC(=O)Cn1ccn(-c2ccccc2)c(=O)c1=O | 49% (inactive)
CCOC(=O)c1c(NC(=O)c2cc(-c3ccccc3OC)on2)sc(C)c1C | 61% (inactive)
CC(C)CC(=O)NCC1(N(C)C)CCCCC1 | 84% (inactive)
O=C(NCc1cccs1)C1CCN(C(=O)N2CCOc3ccccc32)CC1 | 107% (inactive)
CCCOc1ccc(-c2nc(SCC(=O)c3ccc(Cl)cc3)n[nH]2)cc1 | 187% (inactive)
COc1ccc(-c2nc(C)c(CCNC(=O)C(=O)Nc3ccccc3OC)s2)cc1 | 89% (inactive)
CCN(CC)S(=O)(=O)c1ccc2c(c1)c(=O)c(C(=O)NCc1ccccc1OC)cn2C | 71% (inactive)
Cc1ccc2ncc(C(=O)Nc3cccc(C(F)(F)F)c3)c(=O)n2c1 | 122% (inactive)
CCn1c(=O)n(CC2CCC(C(=O)NC(C)C)CC2)c(=O)c2sccc21 (stereo not given) | 85% (inactive)
Cc1cccc(Oc2ccc3c(c2)Oc2ccccc2NC3=O)c1 | 73% (inactive)

Compound | survival
COc1ccc(C)cc1Nc1cc(C)nc(C)n1 | 66% (inactive)
COc1ccc(NC(=O)c2oc3ccc(S(=O)(=O)N4CCC5(CC4)OCCO5)cc3c2C)cc1Cl | 80% (inactive)
COc1ccc(OC)c(Nc2c3c(nc4ccccc24)CCC3)c1 | 94% (inactive)
CCOCCCNC(=O)c1[nH]c2cc(C)ccc2c1Sc1ccc(Cl)cc1 | 85% (inactive)
COc1ccc(NC(=O)c2c(C)oc3ccc(O)c(CN4CCC(C)CC4)c23)cc1 | 57% (inactive)
Cc1ccc(-c2cn3c(n2)sc2cc(C(=O)NCc4cccs4)ccc23)c(C)c1 | 41% (active)
Cc1cccc(C)c1Nc1c(-c2ccc(O)cc2)nc2sccn12 | 28% (active)
Cc1ccc(CN(Cc2ccco2)C(=O)c2oc3cc(Br)ccc3c2C)cc1 | 43% (active)
COCCn1ccc2c(OCC(=O)Nc3cccc(OC)c3)cccc2c1=O | 92% (inactive)
Cc1ccc(CCNc2ncnc3onc(-c4ccc(Cl)cc4)c23)cc1 | 46% (inactive)
CCC(C)c1ccc2oc(-c3ccc(NC(=O)c4cc5ccccc5o4)cc3)nc2c1 (stereo not given) | 46% (active)
CCC(=O)Nc1cccc(NC(=O)c2cccs2)c1 | 72% (inactive)
COc1ccccc1C(=O)Nc1c(C(=O)Nc2ccccc2F)oc2ccccc12 | 13% (active)
Cc1ccc(CNC(=O)Cc2csc3ccccc23)cc1 | 93% (inactive)
CCOc1ccc(-c2nn(CC(=O)NC3CCCC3)c3c2cnc2ccc(F)cc23)cc1 | 144% (inactive)
COc1ccc(-n2c3c(cc(-c4nc(-c5ccc(C)cc5)cs4)c2=O)C(=O)CC(C)(C)C3)cc1 | 54% (inactive)
COc1ccc(N2CCN(S(C)(=O)=O)CC2)cc1 | 86% (inactive)
Cc1cccc(C(=O)Nc2sc3c(c2C(=O)Nc2ccccc2)CCC3)c1 | 66% (inactive)
CC(C)Oc1cccc(C(=O)Nc2ccc3oc(-c4cccc(Cl)c4)nc3c2)c1 | 28% (active)
Cn1c(=O)c2sccc2n2c(CCCC(=O)Nc3ccc(Oc4ccccc4)cc3)nnc12 | 53% (inactive)
Cc1ccc(-n2nc(C)c3c(C(F)(F)F)cc(-c4cccnc4)nc32)cc1C | 42% (inactive)
CC(SCc1ccccc1)C(=O)NCc1ccccn1 (stereo not given) | 77% (inactive)
CCCCOc1ccc(C(=O)Nc2ccc3c(c2)CCCN3C(=O)c2cccs2)cc1 | 83% (inactive)
N#CCC(c1ccccc1)c1ccc2c(c1)OCO2 (stereo not given) | 92% (inactive)

Compound | survival
Cc1ccc(NC(=O)C2CCCN(c3ncnc4onc(-c5ccc(F)cc5)c34)C2)c(Cl)c1 (stereo not given) | 71% (inactive)
COC(=O)c1cc2oc(C)cc2n1Cc1cc(C)ccc1C | -9% (active)
CCOc1ccccc1NC(=O)CCCc1nc(-c2ccccc2Cl)no1 | 38% (active)
COc1ccccc1CNC(=O)c1ccc2c(c1)sc1nc(-c3ccc(F)cc3)cn12 | 63% (inactive)
COc1ccccc1NC(=O)c1c(NC(=O)Cc2ccccc2)sc2c1CCC(C(C)(C)C)C2 (stereo not given) | 126% (inactive)
C=CCNC(=O)CSc1nc2cc(C)cc(C)c2cc1C#N | 58% (inactive)
Cc1ccc(S(=O)(=O)c2nc(-c3ccc(F)cc3)oc2N2CCN(c3ccccc3)CC2)cc1 | 107% (inactive)
CCC(C)c1ccc(OCC(=O)Nc2ccc(-c3nc4ncccc4o3)cc2)cc1 (stereo not given) | 44% (inactive)
CCc1cccc(NC(=O)c2cc3c(=O)[nH]c4ccccc4c3n2C)c1 | 89% (inactive)
COc1ccc(NC(=O)CN2CCC(n3c(C)nc4cc(F)ccc43)CC2)c(OC)c1 | 104% (inactive)
CCOc1ccc2oc(=O)cc(CN3CCN(c4ccc(OC)cc4)CC3)c2c1 | 73% (inactive)
COc1cccc(CNC(=O)c2ccc3oc(=O)n(Cc4ccccc4)c3c2)c1 | -1% (active)
CC1=C(C(=O)Nc2ccccc2C)C(c2ccco2)n2ncnc2N1 (stereo not given) | 101% (inactive)
COc1ccc(C(=O)CSc2nc(C)cc(C)n2)cc1C | 104% (inactive)
Cc1cc(NCCN(C)C)n2nc(C)c(-c3ccccc3)c2n1 | 93% (inactive)
Cc1cc(C)cc(Nc2sc(C(=O)c3ccccc3)c(N)c2S(=O)(=O)c2ccccc2)c1 | 101% (inactive)
Cc1ccccc1-c1nc(CNC(=O)NC2CCCCC2)c(C)o1 | 67% (inactive)
CC(C)C(OC(=O)c1cc2occc2n1C(C)C)C(=O)NCC1CCCO1 (stereo not given) | 67% (inactive)
CC(C)=NNC(=O)CNc1ccccc1Cl | 79% (inactive)
O=C(CSc1nnc(NC(=O)Nc2ccccc2)s1)Nc1cccc(F)c1 | 73% (inactive)
COc1cccc(NC(=O)CC(C)S(=O)(=O)c2ccc3c(c2)NC(=O)CO3)c1 (stereo not given) | 115% (inactive)
CCc1nccn1S(=O)(=O)c1cc(Br)ccc1Br | 43% (active)
COCCCNc1nc2cc(OC)c(OC)cc2c2nc(-c3ccccc3)nn12 | 47% (active)
CCC(=O)Nc1ccccc1-c1nc2ccccc2n(C(CC)C(=O)Nc2cccc(Cl)c2)c1=O (stereo not given) | 24% (active)

Compound | survival
COC(=O)c1ccccc1NC(=O)Cn1cc(S(=O)(=O)Cc2ccccc2F)c2ccccc21 | 94% (inactive)
O=C(Nc1ccccc1)N(Cc1c[nH]c2ccccc12)C1CCCCCC1 | 52% (inactive)
Cc1nc2ccc(S(=O)(=O)CCC(=O)Nc3ccc(C(C)C)cc3)cc2s1 | 50% (inactive)
COc1ccc(C(Nc2ccccn2)c2ccc3ccc(C)nc3c2O)cc1C (stereo not given) | 40% (active)
CN(C)C=NC(=O)c1cc2c(n(-c3ccccc3)c1=O)CC(C)(C)CC2=O | 46% (inactive)
CCOc1ccccc1CNC(=O)c1cccn1-c1nnc(N2CCCC2)s1 | 102% (inactive)
Cc1nn(CC(=O)Nc2ccccc2F)c(=O)c2c(C)n(-c3ccc(Cl)cc3)nc12 | 102% (inactive)
O=C(Nc1nc2n(n1)C(c1ccc(F)cc1)C=C(c1ccc(Cl)cc1)N2)c1ccco1 (stereo not given) | 16% (active)
COc1ccc(N2CCN(S(=O)(=O)c3c(C)nc4sc(C)cn4c3=O)CC2)cc1 | 92% (inactive)
CC(C(=O)NCc1ccco1)N1C(=O)c2ccccc2C1=O (stereo not given) | 57% (inactive)
CC1CCN(S(=O)(=O)c2ccc3c(c2)oc(=O)n3CC(=O)N2CCCCC2)CC1 | 66% (inactive)
CCN(CC)C(=O)Cn1c(=O)n(-c2ccc(OC)cc2OC)c(=O)c2c(C)c(C(=O)N(CC)CC)sc21 | 89% (inactive)
O=C(NCc1ccc(F)cc1)c1ccc2c(c1)N(Cc1ccc(F)cc1Cl)C(=O)CS2 | 57% (inactive)
COc1cc(C(=O)Nc2ccc3nn(-c4ccc(F)cc4)nc3c2)cc(OC)c1OC | 45% (active)
CCN(CC)C(=O)Cn1ncc2c([nH]c3ccccc32)c1=O | 118% (inactive)
CCCN(CCC)C(=O)Cn1c(=O)n(-c2cccc(C)c2)c(=O)c2c1c1cc(OC)ccc1n2C | 64% (inactive)
CCCCN(CC)CCNC(=O)C1CCCN(S(=O)(=O)c2cccc3nsnc23)C1 (stereo not given) | 117% (inactive)
COc1ccccc1N1CCN(c2cc(C)nc3nc(-c4ccc(C)cc4)nn23)CC1 | 40% (active)
COC(=O)c1cccc(Nc2c(-c3ccc(OC)cc3)nc3nc[nH]n23)c1 | 64% (inactive)
COCCCNC(=O)CSc1nc2cc3c(cc2c(=O)n1CCCC(=O)NCc1ccc2c(c1)OCO2)OCO3 | 84% (inactive)
CCOC(=O)C(CC)Sc1ncnc2sc3c(c12)CCCC3 (stereo not given) | -7% (active)
Cc1ccc(NC(=O)c2cc(S(=O)(=O)NCCC3=CCCCC3)ccc2F)cc1F | 115% (inactive)
O=C(NCCO)C(=O)NCC(c1ccc2c(c1)OCO2)N1CCOCC1 (stereo not given) | 75% (inactive)

Source: PubChem BioAssay AID463173 (ICCB-Longwood Screening Facility, Harvard Medical School, 2010)
